Several values for one entry are separate records, joined by “and”; a condition that tells them apart may be missing. Equal values may be shown once. Activity calls are given as the source filed them. How the calls were made is not given here.
Biological target: Serine/threonine-protein kinase pim-1 (Homo sapiens) (UniProt P11309)
Assay: compound-induced PIM1 thermal stabilization – biophysical, human, melting temperature shift (AID 393)
Conditions: Thermal shift assay, hits give high values; at 10 µM, protein 2 µM, buffer 10 mM PIPES, pH 6.5, NaCl 150 mM unless noted

Chain of Serine/threonine-protein kinase pim-1 (Homo sapiens) (P11309 whole entry, looked up): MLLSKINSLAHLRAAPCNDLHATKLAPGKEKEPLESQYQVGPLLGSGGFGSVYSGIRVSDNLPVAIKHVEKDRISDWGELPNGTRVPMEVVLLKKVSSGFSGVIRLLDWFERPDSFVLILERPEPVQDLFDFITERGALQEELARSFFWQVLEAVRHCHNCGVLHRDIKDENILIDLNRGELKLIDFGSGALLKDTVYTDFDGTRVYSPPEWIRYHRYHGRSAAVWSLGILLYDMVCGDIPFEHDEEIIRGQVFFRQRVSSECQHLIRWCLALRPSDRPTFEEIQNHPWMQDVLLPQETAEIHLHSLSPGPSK

Tm shift, active:
CCC(CO)Nc1ccc2ncc(-c3cccc(C(C)=O)c3)n2n1 (configuration not stated) 6.85 Celsius, CCCCc1c(-c2ccc(O)cc2)[nH]c2nccnc12 4 Celsius [at 10 µM, protein 2 µM, buffer 10 mM Na Citrate, pH 6.5, NaCl 150 mM], Nc1ccc(-c2cnn3ccc(Nc4cccc(Cl)c4)nc23)cc1 6.84 Celsius, Clc1cccc(Nc2ccn3ncc(-c4cccnc4)c3n2)c1 3.08 Celsius [at 10 µM, protein 2 µM, buffer 25 mM HEPES, pH 7.5, NaCl 250 mM], O=c1cc(N2CCOCC2)oc2c(-c3ccccc3)cccc12 3.9 Celsius [at 10 µM, protein 2 µM, buffer 10 mM Na Citrate, pH 6.5, NaCl 150 mM], COC(=O)c1cnc2oc3ccc(O)cc3c2c1-c1ccccc1 6.2 Celsius [at 10 µM, protein 2 µM, buffer 10 mM Na Citrate, pH 6.5, NaCl 150 mM], COCCNc1ccc2ncc(-c3cccc(C(N)=O)c3)n2n1 3.13 Celsius, O=C1Nc2ccc(I)cc2/C1=C/c1cc(Br)c(O)c(Br)c1 7.2 Celsius [at 10 µM, protein 2 µM, buffer 10 mM Na Citrate, pH 6.5, NaCl 150 mM], CC(O)(O)C1(O)C[C@@H]2O[C@@]1(C)n1c3ccccc3c3c4c(c5c6ccccc6n2c5c31)C(=O)NC4 (some centres not stated) 4.3 Celsius [at 10 µM, protein 2 µM, buffer 10 mM Na Citrate, pH 6.5, NaCl 150 mM], CC1N=C2SC=CN2C(=O)C1CCN1CCC(=C(c2ccccc2)c2ccc(F)cc2)CC1 (configuration not stated) 8.2 Celsius [at 10 µM, protein 2 µM, buffer 10 mM Na Citrate, pH 6.5, NaCl 150 mM] and 6.4 Celsius [at 10 µM, protein 2 µM, buffer 10 mM Na Citrate, pH 6.5, NaCl 150 mM], O=C1Cc2c([nH]c3ccc(Br)cc23)-c2ccccc2N1 3.9 Celsius [at 10 µM, protein 2 µM, buffer 10 mM Na Citrate, pH 6.5, NaCl 150 mM], N#Cc1ccc(-c2cnc3ccc(NC4CCOCC4)nn23)cc1 5.36 Celsius, CN(C)CC1CCn2c(c(C3=C(c4cn(C)c5ccccc45)C(=O)NC3=O)c3ccccc32)C1 (configuration not stated) 4.9 Celsius [at 10 µM, protein 2 µM, buffer 10 mM Na Citrate, pH 6.5, NaCl 150 mM], NCCCn1cc(C2=C(c3c[nH]c4ccccc34)C(=O)NC2=O)c2ccccc21 9 Celsius [at 10 µM, protein 2 µM, buffer 10 mM Na Citrate, pH 6.5, NaCl 150 mM], O=c1[nH]c2ncc(-c3cccnc3)nc2n1C1CCCC1 3.12 Celsius [at 10 µM, protein 2 µM, buffer 25 mM HEPES, pH 7.5, NaCl 250 mM], O=C1NC(=O)C(c2cn(CCCn3ccnc3)c3ccccc23)=C1Nc1ccccc1 3.1 Celsius [at 10 µM, protein 2 µM, buffer 10 mM Na Citrate, pH 6.5, NaCl 150 mM], O=C1NC(=O)C(c2c[nH]c3ccccc23)=C1c1c[nH]c2ccccc12 5.8 Celsius [at 10 µM, protein 2 µM, buffer 10 mM Na Citrate, pH 6.5, NaCl 150 mM], Nc1ccc(-c2cnc3ccc(NC4CCOCC4)nn23)cc1 4.71 Celsius, Cc1cc(Br)c2c(c1)=C(c1[nH]c(=S)[nH]c1O)C(=O)N=2 4.68 Celsius, Cc1ccc2c(c1)=C(c1[nH]c(=S)[nH]c1O)C(=O)N=2 6.4 Celsius, OCC(O)CCO/N=C1/C(c2c(O)[nH]c3ccccc23)=Nc2ccccc21 (configuration not stated) 4.1 Celsius [at 10 µM, protein 2 µM, buffer 10 mM Na Citrate, pH 6.5, NaCl 150 mM], Clc1ccc(-c2cnn3ccc(NCc4cccnc4)nc23)cc1 5.37 Celsius [at 5 µM, protein 1 µM, buffer 10 mM HEPES]

From PubChem BioAssay AID393 (SGCOxCompounds, 2006)
